Bioassay records as filed in PubChem BioAssay.
VP16 counter – VP16 counterscreen qHTS for inhibitors of ROR gamma transcriptional activity. Drosophila S2 Gal4-VP16 UAS-luciferase, luminescence, 20 h. Potency, µM (top dose mostly 53.6 µM), without a hit: at the top dose activity, negative = inhibition, usual class: inhibitors. 310,000 tested, 3.5% active;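 note: Gal4-VP16 expression switched on by copper sulfate through the metallothionein promoter; nearly all actives have a fitted effect of over 50% in size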
RORgamma inh – qHTS for inhibitors of ROR gamma transcriptional activity; Nuclear receptor ROR-gamma (Mus musculus), P51450; Drosophila S2 Gal4-RORgamma UAS-luciferase reporter, 20 h; Potency, µM (top dose mostly 53.6 µM), without a hit: top-dose activity change, negative = inhibition, actives largely listed as inhibitors; 310,000 tested, 5.4% active; AID 2551, 2010; note: nearly all actives have a fitted effect of over 60% in size
Target sequence (P51450 whole entry, looked up, the tested form may be a part): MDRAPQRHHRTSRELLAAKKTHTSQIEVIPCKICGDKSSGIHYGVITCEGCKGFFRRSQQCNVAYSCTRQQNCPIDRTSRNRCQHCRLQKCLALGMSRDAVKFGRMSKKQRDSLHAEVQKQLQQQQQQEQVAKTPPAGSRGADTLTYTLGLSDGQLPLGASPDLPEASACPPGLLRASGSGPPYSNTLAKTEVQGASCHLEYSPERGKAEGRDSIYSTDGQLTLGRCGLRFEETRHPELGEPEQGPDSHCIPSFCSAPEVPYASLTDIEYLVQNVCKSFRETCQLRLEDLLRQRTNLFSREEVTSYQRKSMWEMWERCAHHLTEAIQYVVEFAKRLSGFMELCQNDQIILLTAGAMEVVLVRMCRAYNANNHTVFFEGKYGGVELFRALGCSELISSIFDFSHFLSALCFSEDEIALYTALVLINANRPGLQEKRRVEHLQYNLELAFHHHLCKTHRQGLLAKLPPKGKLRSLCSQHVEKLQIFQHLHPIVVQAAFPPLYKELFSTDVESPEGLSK
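Read-out: Photinus luciferase luminescence; inhibitors lower reporter signal. Insect Schneider cells with Gal4-ROR gamma fusion under metallothionein promoter, UAS reporter; 700 uM final copper sulfate induction, 20 hr, ambient temperature.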
Luc counter – Counterscreen for Luciferase (Kinase-Glo TM) Inhibition; AID 1379, 2008; Kinase-Glo luciferase, ATP luminescence, 8 min; 200,000 tested, 0.28% active; Luciferin 4-monooxygenase (Photuris pensylvanica), Q27757; Potency, µM (doses to about 38.3 µM), inactives show top-dose activity change, negative = inhibition, actives largely listed as inhibitors; note: nearly all actives have a fitted effect of over 60% in size
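Luminescence was the read-out, taken after 8-minute incubation at ambient temperature. Luciferase turned over luciferin with 10 uM ATP in imidazole pH 7.2 buffer containing KCl, MgCl2, Tween 20 and BSA.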
Active calls of the source: *; ? = inconclusive; . = not tested or not shown; [ ] = another dose, or the depositor's remark. Only some compounds are listed: those with a hit (about 6.4% of all), similar ones and a draw of the others. Calls come from the whole dose curve; as a rule, active = well fitted curve in the direction sought with a large enough effect; inconclusive = small, poorly fitted or top-dose-only effect, or another doubt; inactive = no such curve, though single readings can be large; an effect the other way counts as inactive or inconclusive. % is set by controls: 0 for no effect and ±100 for the full control effect; potency is the fitted concentration of half-maximal effect.

SMILES	VP16 counter	RORgamma inh	Luc counter
COc1ccc2[nH]cc(CCNc3ccnc(-c4ccoc4)n3)c2c1	5.4%	26.5%	.
O=[N+]([O-])c1cc(Cc2cc([N+](=O)[O-])c3cccnc3c2O)c(O)c2ncccc12	.	.	-5.6%[7.66 µM]
CC(=O)C(Sc1nc(NC(C)(C)C)nc(N(C)C)n1)C(C)=O	14.1µM*	6.31µM*	-3.7%
O=C(NCc1cccc(Cl)c1)c1ccc(CS(=O)Cc2ccc(Cl)cc2)o1 (configuration not stated)	-1.9%	13.7%	.
COc1ccc(C(=O)O/N=C(\C)c2nccs2)cc1	-5.2%	1.9%	12.6µM*
CC1CCCCN1c1nc(-c2ccncc2)nc2ccccc12 (configuration not stated)	-18.8%	11.2µM*	2.9%
CC(C)(C)c1ccc(C(=O)N2CCC(=O)N([C@H](COCc3ccc(Cl)cc3)Cc3ccccc3)CC2)cc1	-5.5%[40.7 µM]	4.4%[40.7 µM]	1.8%[39.9 µM]
COc1ccc(-c2nc(-c3ccccn3)ncc2S(C)(=O)=O)cc1	7.7%	-20.6%	-0.2%
Fc1ccc(NC(=S)N2CCN(C/C=C/c3ccccc3)CC2)c(F)c1	?	-67.5%	3.2%
CCC1=C2CC[C@H]3C(=O)NC(=O)[C@H]3[C@H]2[C@@]2(C)C(=O)N(CC3CC3)C(=O)N2C1=O	1.7%	-7.6%	-5.6%
Oc1cccc2ccc[n+](CC(O)Cn3c4ccccc4c4ccccc43)c12 (configuration not stated)	22.4µM*	-73.3%	-2.4%
O=C(NC(=S)N1CCCC1)c1ccc(Cl)cc1	14.3%	11.4%	.
CCn1cc(CN2CCCC(C(=O)Nc3ccc(-c4cscn4)cc3)C2)c(C)n1 (configuration not stated)	-4.4%	-1.4%	.
COC(=O)CSc1nnc(Cc2ccccc2)n1-c1ccc(C)cc1	-3.3%	39.1%	1.4%
CC(Oc1ccc2ccccc2c1)C(=O)NNC(=O)Nc1ccccc1 (configuration not stated)	7.4%	7.9%	.
COc1cc(CO)ccc1OCc1nnnn1-c1ccc(C)cc1	6.1%	1.4%	-1.1%
COC(=O)c1ccc(-c2ccc(C3C4C=CCC(C)C4C(=O)N3Cc3ccccc3)c(F)c2)cc1 (configuration not stated)	2.2%	31.0%	.
O=Cc1cc2cc3c(cc2nc1Cl)OCCO3	-4.0%	14.6%	.
CN1CCN(NC(=S)Nc2ccccc2)CC1	-6.5%	-7.2%	-1.3%
Cc1[nH]nc2c1C(c1ccc(-c3ccccc3C#N)o1)C(C#N)=C(N)O2 (configuration not stated)	?	8.91µM*	.
CC(C)(C)c1ccc(C(=O)NC(=S)N2CCCC2)cc1	0.891µM*	0.708µM*	.
CCN(CC)c1ccc(/C=N/NC(=O)C2CC2)cc1	18.5%	9.0%	.
COc1ccc2[nH]c(C)c(CCNC(=S)Nc3cc(C)ccc3C)c2c1	?	5.01µM*	-3.7%
C/C(=N/N=C1/NC(=O)CC(C(=O)Nc2ccccc2)S1)c1cccs1 (configuration not stated)	?	?	-0.6%
CNC(=S)NCc1ccc2[nH]c3c(c2c1)CCCC3	-14.0%	17.8µM*	1.0%
SMILES	VP16 counter	RORgamma inh	Luc counter
CC1=NN(C(=O)c2ccc(Cn3cc(Br)c([N+](=O)[O-])n3)o2)C(O)(C(F)(F)F)C1 (configuration not stated)	11.2µM*	4.47µM*	-4.0%
CCCCNc1ccc(C(=O)OCCOCCOCCOCCOCCOCCOCCOCCOCCOC)cc1	-0.3%[17 µM]	0.2%[2.98 µM]	2.9%[17.1 µM]
Cc1nn(C)cc1/C=N/NC(=O)C(C)(C)Oc1ccc(Cl)cc1	19.8%	-1.9%	-2.7%
Nc1cccnc1Sc1cccc(Cl)c1	-13.2%	1.3%	-4.9%
CC1CC=CC2C1C(=O)N(Cc1ccccc1)C2c1ccoc1 (configuration not stated)	5.1%	-19.4%	.
CN(C1=C(N2CCOCC2)C(=O)c2ccccc2C1=O)c1ccccc1	-26.0%	14.1µM*	-7.1%
O=C(Oc1c(CN2CCOCC2)cc(Cl)c2cccnc12)c1ccccc1Br	3.98µM*	6.31µM*	.
COc1cccc(-c2csc(N3CCN(C(=S)Nc4ccccc4C)CC3)n2)c1	?	7.08µM*	0.2%
O=C(O)CN1C(=O)c2ccc(Oc3ccc4c(c3)C(=O)N(CC(=O)O)C4=O)cc2C1=O	4.5%	16.4%	.
CCN(CC)CCNC(=O)c1cn(CC)c2ccc(S(=O)(=O)N3CCc4ccccc4C3)cc2c1=O	2.1%	-2.0%	.
CCC1CCCCN1C(=O)CCC(=O)Nc1nnc(C(F)(F)F)s1 (configuration not stated)	-2.5%	25.2%	.
COc1ccc2[nH]c(C)c(CCNc3ccc(C(F)(F)F)cc3[N+](=O)[O-])c2c1	-10.8%	41.6%	-1.2%
Cc1ccc(C2(c3noc(CN(C)Cc4ccccn4)n3)CCCC2)cc1	-0.9%	15.8µM*	.
Cc1nc(N2CCN(c3ccc(Cl)cc3)CC2)[nH]c(=O)c1C	-13.5%	8.2%	.
CCOc1cccc(CN2CCN(CCCc3ccccc3)C(CCO)C2)c1O (configuration not stated)	6.0%	-17.0%	.
COc1ccc(OC)c(/C=N/NC(=O)c2[nH]ncc2Br)c1	-2.1%	1.8%	.
COc1ccc(CSc2nc3ccccc3[nH]2)cc1	?	0.6%	8.91µM*
COc1cccc(NC(=S)N(CCCN2CCCC(C)C2)Cc2cccs2)c1 (configuration not stated)	5.3%	-15.3%	0.1%
COc1ccc2nc3c(cc2c1)Cc1ccccc1-3	2.51µM*	2.51µM*	12.6µM*
CCNC(=S)NNC(=O)c1cc(C)nc2ccccc12	?	?	5.2%
N#CCCNS(=O)(=O)c1ccc(C(=O)OCCCOC(=O)c2ccc(S(=O)(=O)NCCC#N)cc2)cc1	17.8µM*	11.2µM*	.
CCCCNC(=S)NNC(=O)c1c(C)nc2ccccn12	-10.5%	12.6µM*	-1.9%
COc1ccccc1CNc1nc(-c2cccc(NS(C)(=O)=O)c2)nc2ccccc12	-1.7%	31.7%	.
O=C(CSc1ncnc2sc(-c3ccccc3)cc12)NC1CCS(=O)(=O)C1 (configuration not stated)	3.9%	?	-3.2%
CCn1c(-c2ccc(C(C)(C)C)cc2)n[nH]c1=S	3.16µM*	?	0.7%
SMILES	VP16 counter	RORgamma inh	Luc counter
CCc1cc2c(=O)n(-c3ccccc3)c(=S)[nH]c2s1	4.47µM*	2.51µM*	2.0%
CCN(CC)C(=O)C1CCC(CNS(=O)(=O)c2cccc3nsnc23)CC1 (configuration not stated)	4.1%	5.6%	.
C=CCn1c(CSCc2ccccc2)nnc1SCC(=O)NCc1ccccc1	-2.5%	-9.3%	-1.7%
COC(=O)c1ccc(C(NC(=O)OCc2ccccc2)/C(F)=C/[C@@H](C)C(=O)NCc2cc(F)cc(F)c2)cc1 (some centres not stated)	-12.9%	16.2%	0.6%
COc1cc2c(cc1O)[C@@H](c1cc(O)c(O)c(OC)c1)[C@@](O)(C(=O)O)[C@@H](CO)[C@@H]2O	.	.	-6.0%[7.66 µM]
Cc1cc(C)c2ccc(/C=N/O)nc2c1O	6.31µM*	3.16µM*	.
COc1cccc2cc(C(=O)Oc3ccccc3)c(=O)oc12	10µM*	?	.
COc1ccc(C(=O)Nc2ccc3c(c2)Cc2ccccc2-3)cc1	1.8%	-23.6%	-1.1%
NC(=S)Nc1ccc(F)c(F)c1F	0.9%	-16.8%	.
CC(C)COc1ccc(CNC(=S)N/N=C/c2ccc([N+](=O)[O-])cc2)cc1	4.47µM*	1.41µM*	-0.7%
CS(=O)(=O)N1CCN(c2ccc(NC(=S)NC(=O)c3ccc4c(c3)OCO4)cc2)CC1	-4.8%	-34.1%	0.4%
COc1cc2c(cc1OC)C(c1ccc(Br)cc1)N(C(=O)c1ccccc1C(=O)O)CC2 (configuration not stated)	-2.2%	25.1%	.
Cc1ccccc1/C=N/n1c(-c2ccccn2)n[nH]c1=S	-18.3%	?	.
CCc1cccc(C)c1NC(=S)N(Cc1cccnc1)Cc1ccco1	?	-26.5%	3.7%
N=C(N)c1ccc(N=Nc2c(O)ccc3c2[nH]c2ccccc23)cc1	.	.	-3.8%[7.66 µM]
